High-throughput results (PubChem BioAssay)
Rows were chosen to be rich in hits. Some 9.4% of all compounds tested hit in one or more screens of this group.
SARS PLpro yeast = SARS-CoV PLP inhibition in yeast; S. cerevisiae expressing SARS-CoV PLpro, growth rescue; Potency, µM (highest dose often 32.9 µM), inactives show top-dose activity, positive = growth rescue, actives largely listed as activators; actives 0.19% (n = 330,000); AID 485353; calls by dose curve; also: 0% is about no effect; nearly all actives have a fitted effect of over 55% in size
AMA1 RON2 block = disrupts binding of P. falciparum AMA1 to RON2 | Potency, µM (series often up to 58.2 µM), without a hit: at the highest dose activity change, negative = inhibition, hits mostly inhibitors | actives 0.2% (n = 360,000) | AlphaScreen AMA1-biotinylated RON2 peptide binding;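 also: 0% = vehicle wells and -100% = peptide control; nearly all actives have a fitted effect of over 45% in size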
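AMA1 (3D7) with his tag at 25 nM final met compounds first, then biotinylated RON2 peptide at 25 nM; detection used donor plus acceptor beads, 10 µg/mL apiece, read by AlphaScreen after 30 min at room temperature.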
Pf growth 48h = inhibits P. falciparum growth in the first generation, 48 h. P. falciparum luciferase growth in erythrocytes, 48 h. Potency, µM (series often up to 28.7 µM), without a hit: at the top dose activity change, negative = inhibition, hits mostly inhibitors. actives 5.9% (n = 310,000); also: % is scaled to controls: 0 for no effect and ±100 for the full control effect
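In quantitative HTS format, infected erythrocytes bearing luciferase-reporter parasites were treated for a single generation at 37 C. Luminescence after adding detection reagent served as the growth measure.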
Pf growth 96h = P. falciparum growth inhibition at 96 hours | P. falciparum luciferase reporter growth, 96 h | Potency, µM (highest dose often 28.7 µM), for the others: at the highest dose activity change, negative = inhibition, hits mostly inhibitors | actives 6.9% (n = 320,000); also: % is scaled to controls: 0 for no effect and ±100 for the full control effect
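Luminescence readout: decreased luciferase signal marks inhibited growth of reporter-expressing P. falciparum in infected red cells (2% hematocrit, 0.05% parasitemia final), exposed to compound two generations (96 h, 37 C, 5% CO2).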
* = called active by the depositor; u = inconclusive; x = no result shown; [ ] = remark or other dose. Unless noted, calls follow the shape of the dose curve; as a rule, active = well fitted curve in the direction sought with a large enough effect; inconclusive = small, poorly fitted or top-dose-only effect, or another doubt; inactive = no such curve, though single readings can be large; an effect the other way counts as inactive or inconclusive. Potency is read from the fitted curve at half-maximal effect.

SMILES	SARS PLpro yeast	AMA1 RON2 block	Pf growth 48h	Pf growth 96h
CCN(CC)S(=O)(=O)c1ccc(/C=C/C(=O)Nc2ccc(F)c(F)c2F)cc1	11%	4%	9.3µM*	u
S=C(Nc1ccc(Oc2ccccc2)cc1)NC1CCCCC1	-29%	51%	0%	9%
CCOc1ccc(-n2c(COc3ccc(C)cc3)nnc2SCC(N)=O)cc1	-4%	1%	-28%	u
O=C(Nc1ccccc1)N(CCCN1CCOCC1)Cc1ccccc1F	-6%	4%	-12%	-30%
Clc1nc(CN2CCOCC2)nc2sc3c(c12)CCC3	23%	-10%	6%	0%
COc1cc(NC(=O)C2CCCC2)c(OC)cc1Cl	8%	-14%	x	9.3µM*
O=C(CSc1ccccc1)NCC(c1ccco1)N1CCCCC1 (configuration not stated)	-1%	17%	u	u
Cc1ccc(-c2nnc(CSc3nnc(COc4cccc5ccccc45)n3-c3ccccc3)o2)cc1	-8%	-1%	x	13µM*
COc1cccc(CN2C(=O)C(C)N(C(=O)c3ccccc3)c3ccccc32)c1 (configuration not stated)	0%	-2%	u	10µM*
Cc1nn(Cc2ccc([N+](=O)[O-])cc2)c(=O)n1-c1c(F)cccc1F	-1%	-14%	-15%	0%
OCCNc1nc(C2CC2)nc2c1nnn2Cc1ccccc1Cl	3%	0%	-13%	u
O=C(O)c1cccc2c1NC(C(=O)O)C1CC(Sc3ccccc3[N+](=O)[O-])C(Cl)C21 (configuration not stated)	15%	-26%	8%	u
CC(=O)Oc1ccc2c(C)c(CC(=O)N3CCN(C(=O)C4COc5ccccc5O4)CC3)c(=O)oc2c1C (configuration not stated)	-1%	-6%	12µM*	u
C#CCNC(=O)C[C@@H]1C[C@@]2(C(=O)OC)CCCCC=C2N(CCc2ccc(OC)c(OC)c2)C1=O	x	-2%	x	x
O=C(CN1C(=O)/C(=C/c2ccco2)SC1=S)Nc1ccc(O)c(C(=O)O)c1	1%	1%	11%	15µM*
OC(COc1ccc(CN2CCCCO2)cc1)CN1CCCCC1 (configuration not stated)	-1%	3%	u	12µM*
O=C(NCCCN1CCOCC1)c1cc(-c2ccc(Cl)s2)nc2ccccc12	7%	1%	17µM*	u
Cc1cc2occ(CC(=O)N(CC(C)C)c3c(N)n(Cc4ccccc4)c(=O)[nH]c3=O)c2cc1C	x	1%	17µM*	-7%
CCC(C)(C)NC(=O)C(c1cccn1C)N(Cc1ccc(OC)cc1)C(=O)Cn1nnc2ccccc21 (configuration not stated)	-4%	2%	9.3µM*	u
CC1(C)NC(=O)N(CCOCCOc2ccc3ccccc3c2Br)C1=O	9%	-4%	x	3.7µM*
CCOc1ccc(C(O)(c2ccccc2)C(CN2CCCC2)c2ccccc2)cc1 (configuration not stated)	-2%	0%	12µM*	121%
CCSc1nnc(-c2c[nH]c3ccccc23)o1	-5%	-17%	49%	-27%
CC(C)NC(=S)N1CCC(Cc2ccccc2)CC1	4%	1%	-6%	15%
Cc1ccc(NC(=O)C(NC2CCCc3ccccc32)c2ccccc2)c([N+](=O)[O-])c1 (configuration not stated)	-15%	-15%[2.32 µM]	13µM*	u
Cc1ccc(O)c([C@H](CCN(C(C)C)C(C)C)c2ccccc2)c1	19%	-5%	1.7µM*	-6%
SMILES	SARS PLpro yeast	AMA1 RON2 block	Pf growth 48h	Pf growth 96h
COc1ccc(CCNC(=O)c2cc(S(=O)(=O)N(C)C)ccc2N2CCCC2)cc1OC	0%	1%	-28%	-29%
O=C(Nc1ccc2c(c1)CCC2)c1cnn2c1NC(c1ccco1)CC2C(F)(F)F (configuration not stated)	-3%	0%	18%	x
CCO[C@@H]1OC(C(N)=O)=C[C@H](c2ccc(C(F)(F)F)cc2)[C@H]1CCCO	1%	3%	u	u
CCn1c(SCC(=O)N2c3ccccc3Sc3ccccc32)nnc1-c1ccco1	-20%	-10%	u	-12%
Cc1cc(C)cc(NC(=O)CSc2nnc(CNC(=O)c3ccco3)o2)c1	3%	10%	7%	u
CCN(CC)S(=O)(=O)c1ccc(C(=O)Nc2ccc3c(c2)OCCO3)cc1	-6%	0%	6.6µM*	u
CC(NC(=O)C1CCN(S(=O)(=O)c2ccccc2)CC1)c1ccccc1 (configuration not stated)	-2%	0%	-8%	-11%
O=C(CSc1nc(NS(=O)(=O)c2ccccc2)cc(=O)[nH]1)Nc1cccc(C(F)(F)F)c1	5%	0%	u	31%
O=C(C1CCCN(c2ncnc3c2nc2n3CCCCC2)C1)N1CCN(c2ccc(F)cc2)CC1 (configuration not stated)	-2%	-2%	9.3µM*	u
NS(=O)(=O)c1ccc(CCNC(=O)C2CCCN(S(=O)(=O)c3cccnc3)C2)cc1 (configuration not stated)	-4%	-1%	x	7.4µM*
O=C(COc1ccccc1)Nc1cccc(-c2nc3ccccc3[nH]2)c1	-72%	-7%	4%	0%
Cc1ccc(S(=O)(=O)NC2=C(N3CCN(c4ccccc4F)CC3)C(=O)c3ccccc3C2=O)cc1	-2%	u	u	u
CC(C(=O)NCCC1=CCCCC1)N1C(=O)c2ccccc2C1=O (configuration not stated)	-7%	7%	-18%	5.9µM*
COc1ccc(C)cc1NC(=O)Cn1cnc2sc(C)c(S(=O)(=O)N3CCOCC3)c2c1=O	15%	-17%	u	12%
CCN(CC(=O)Nc1ccc(NC(C)=O)cc1)C(=O)/C=C/c1cccs1	-4%	36%	12%	-11%
COc1cc(C(=O)Nc2ccc3ccccc3c2)cc(OC)c1OC	-9%	-8%	5.2µM*	1.7µM*
C[C@H](NC(=O)c1nc[nH]c1C(=O)N[C@@H](Cc1ccccc1)C(=O)OCc1ccccc1)C(=O)OC(C)(C)C	10%	133%	7.4µM*	u
c1ccc(CN2CCC(Nc3nc(-c4ccccc4)nc4ccccc34)CC2)cc1	-8%	3%	8.3µM*	x
CCCSC1=N/C(=C\C=C\c2ccco2)C(=O)S1	-24%	11µM*	2%	15%
CCOc1ccc(/C=C/C(=O)N(CC)CC(=O)Nc2c(F)cccc2F)cc1OC	x	-1%	x	x
COc1cccc(C(c2c(NC(=O)c3ccccc3)sc(C)c2C)N2CCN(C)CC2)c1 (configuration not stated)	4%	10%[2.32 µM]	12µM*	u
Cc1oc(C(C)(C)C)cc1-c1cc(NC(=O)c2ccc([N+](=O)[O-])cc2)n[nH]1	-1%	-3%	1.9µM*	2.3µM*
CCOC(=O)c1[nH]c(C)c(C(=O)OC)c1C	0%	-3%	92%	102%
Cc1nc([N+](=O)[O-])c(N2CCN(Cc3ccccc3)CC2)n1Cc1ccccc1	0%	-17%	x	17µM*
CC(C)(C)OC(=O)N1CCN(C(=O)c2[nH]cnc2C(=O)N[C@@H](Cc2ccccc2)C(=O)OCc2ccccc2)CC1	15%	129%	u	u
CN(c1ccc(OCC(=O)OCC(=O)Nc2ccc(F)cc2)cc1)S(=O)(=O)c1ccc(Cl)cc1	-18%	5%	-7%	u
COc1ccccc1OCC(=O)N/N=C1\CCCCc2ccccc21	1%	9%	u	u
